Screening results as filed in PubChem BioAssay.
Shown are actives, neighbours in structure and some others; about 5.7% of the full set was active somewhere.
TGFb SMAD3 inh = blocks TGF-b signaling. Potency, µM (titrated, usually from 46.1 µM), for the others: top-dose activity, negative = inhibition, usual class: inhibitors. AID 588855. 410,000 tested, 1.2% active. HepG2 CAGA-GFP TGF-b/SMAD3 reporter, GFP fluorescence, 18 h; TGF-beta stimulated, 500 pg/mL final; further: potency means the concentration at half of the fitted maximal effect; on the % scale 0 is the no-effect control and ±100 the full control effect; nearly all actives have a fitted effect of over 65% in size
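Cell-based qHTS in HEPG2 carrying a CAGA-GFP Smad reporter; compounds added before 500 pg/mL final TGF-beta, 18 h incubation at 37 degrees C, GFP fluorescence quantified per cell by imaging cytometry.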
HepG2 tox-1 = counter-screen for TGF-b inhibitors: cytotoxicity in HepG2 cells; HepG2 CAGA-GFP viability, ATP luminescence, 18 h; Potency, µM (top dose mostly 46.1 µM), without a hit: at the highest dose activity change, negative = cytotoxicity, most hits filed as cytotoxic; 410,000 tested, 0.76% active; AID 588856; further: potency means the concentration at half of the fitted maximal effect
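HepG2 CAGA-GFP cells (1000/well, DMEM with 1% FBS) received compound, then TGF-beta at 500 pg/mL final, and were incubated 18 hours at 37 degrees C. Viability was read by CellTiter-Glo luminescence. Media-only wells were set as complete cell-killing and DMSO as no toxicity.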
IL1B secr inh = inflammasome signaling inhibition, IL-1 beta readout; activity change, % at 57.5 µM; 360,000 tested, 4.7% active; AID 743279; THP-1 LPS/ATP IL-1B secretion, AlphaLISA, 16 h; active compounds read low; in the data active means activity change below about -50%; inconclusive means mostly about -30% to -49%; further: on the % scale 0 is the no-effect control and ±100 the full control effect
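Secreted IL-1B measured by AlphaLISA bead assay after 16 h compound exposure of THP-1 cells; compounds (final up to 57.5 uM) added 1 h before LPS (250 ng/mL) and ATP (1.25 mM) stimulation; lower signal means less secretion.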
ATXN2 expr inh = reduces ATXN2 reporter expression in HEK-293 cells. HEK-293 ATXN2-luciferase reporter, luminescence, 24 h. Potency, µM (doses to about 57 µM), for inactives: at the highest dose activity change, negative = inhibition, actives largely listed as inhibitors. 360,000 tested, 0.72% active. AID 1745845; further: potency means the concentration at half of the fitted maximal effect; on the % scale 0 is the no-effect control and ±100 the full control effect; nearly all actives have a fitted effect of over 55% in size
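ATXN2-luciferase reporter cells (luciferase flanked by upstream and downstream ATXN2 gene portions) were treated 24 h at 37 °C with compounds at up to 57 uM. SteadyGlo luminescence gave expression; GF-AFC fluorescence gave viability.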
ATXN viability = reduces viability in counter-screen for ATXN expression inhibitors; Potency, µM (top dose mostly 56.7 µM), actives largely listed as cytotoxic; 400,000 tested, 0.49% active; S2 cells (HEK-293 line with an ATXN2-luciferase reporter) viability, CellTiter-Fluor protease fluorescence, 24 h; further: potency means the concentration at half of the fitted maximal effect; nearly all actives have a fitted effect of over 40% in size
TGFb CAGA inh = confirmation of TGF-b signaling inhibitors in HepG2 reporter cells; shares compounds with TGFb SMAD3 inh; 1,600 tested, 63% active; AID 720534; Potency, µM (series often up to 46.1 µM), for the others: at the top dose activity, negative = inhibition, actives largely listed as inhibitors; HepG2 CAGA-GFP TGF-b reporter, GFP fluorescence, 18 h; cells stimulated with TGF-beta, 500 pg/mL; further: potency means the concentration at half of the fitted maximal effect; on the % scale 0 is the no-effect control and ±100 the full control effect; nearly all actives have a fitted effect of over 65% in size
HepG2 tox-2 = counter-screen for TGF-b inhibitors: cytotoxicity in HepG2 cells; shares compounds with TGFb SMAD3 inh; HepG2 CAGA-GFP viability, ATP luminescence, 18 h; cells stimulated with TGF-beta, 500 pg/mL; Potency, µM (series often up to 46.1 µM), without a hit: top-dose activity, negative = cytotoxicity, actives largely listed as inhibitors; 1,600 tested, 27% active; AID 720535; further: potency means the concentration at half of the fitted maximal effect; on the % scale 0 is the no-effect control and ±100 the full control effect; nearly all actives have a fitted effect of over 70% in size
TGFb CCL64 inh = orthogonal confirmation of TGF-b inhibitors in CCL64 cells. CCL64 CAGA-GFP reporter, TGF-b stimulated, GFP fluorescence, 18 h. shares compounds with TGFb SMAD3 inh. Potency, µM (top dose mostly 46.1 µM), without a hit: at the top dose activity, negative = inhibition, most hits filed as inhibitors. 1,600 tested, 41% active. AID 720536; further: potency means the concentration at half of the fitted maximal effect; nearly all actives have a fitted effect of over 65% in size
COP TGFb inh = blocks TGF-b signaling in HepG2 COP reporter; shares compounds with TGFb SMAD3 inh; HepG2 COP-GFP TGF-b reporter, GFP fluorescence, 18 h; cells stimulated by added recombinant TGF-beta; Potency, µM (titrated, usually from 46.1 µM), inactives show top-dose activity, negative = inhibition, hits mostly inhibitors; 1,600 tested, 3% active; AID 720537; further: potency means the concentration at half of the fitted maximal effect; nearly all actives have a fitted effect of over 70% in size
An asterisk follows results filed as active; i = inactive; u = inconclusive; x = no result shown. Unless noted, the call rests on the fitted dose curve; in most records, active means well fitted curve in the direction sought with a large enough effect; inconclusive means small, poorly fitted or top-dose-only effect, or another doubt; inactive means no such curve, though single readings can be large; an effect the other way counts as inactive or inconclusive.

SMILES	TGFb SMAD3 inh	HepG2 tox-1	IL1B secr inh	ATXN2 expr inh	ATXN viability	TGFb CAGA inh	HepG2 tox-2	TGFb CCL64 inh	COP TGFb inh
COc1cc(S(=O)(=O)NCCc2c(C)[nH]c3ccccc23)c(C)cc1C	u	-32%	x	u	i	x	x	x	x
COc1ccc(Cl)cc1NC(=O)c1ccc2nc(Cc3ccccc3)oc2c1	-9%	-33%	x	-30%	i	x	x	x	x
CN(C)c1ccc(C2CNC(c3ccc(Cl)c([N+](=O)[O-])c3)c3[nH]c4ccccc4c32)cc1 (centres undefined)	8.9µM*	-33%	-25	x	u	u	-28%	21µM*	18%
COc1cccc(Nc2nc(C(N)C(C)C)cs2)n1 (centres undefined)	-6%	-18%	x	-6%	i	x	x	x	x
CCOCCCNC(=O)c1ccc2c(=O)n(CCc3ccc(OC)c(OC)c3)c(=O)[nH]c2c1	7%	4%	x	11%	i	x	x	x	x
O=C(NNC(=O)c1ccc([N+](=O)[O-])o1)c1ccccc1	7.9µM*	-26%	-15	-24%	u	16µM*	18µM*	3%	52%
COc1ccc2[nH]c3c(N4CCc5ccccc5C4)ncnc3c2c1	7.1µM*	-52%	-97*	u	u	u	23µM*	18µM*	u
CN(C)c1ncnc2c1nnn2C1OC(CO)C(O)C1O (centres undefined)	0.56µM*	-68%	96	x	u	2.1µM*	u	u	20%
CCOc1ccc(C(=O)NC(=S)Nc2cccc(NC(=O)c3ccco3)c2)cc1[N+](=O)[O-]	8.9µM*	-17%	u	-27%	i	8.2µM*	-23%	u	-7%
O=C(CNc1ccc(Cl)c(C(F)(F)F)c1)N1CCN(S(=O)(=O)c2ccccc2)CC1	13µM*	-8%	-30	-6%	i	12µM*	-3%	-25%	-10%
OCc1ccc(-c2nn(Cc3ccccc3)c3ccccc23)o1	2.8µM*	-50%	-11	u	u	1µM*	0.65µM*	u	5%
O=C(Nc1ccc(Cl)cc1)Nc1csc([N+](=O)[O-])c1	4µM*	-26%	x	u	i	6.5µM*	6.5µM*	5.2µM*	76%
Cc1cccc(NC(=O)CSc2n[nH]c(-c3ccncc3)n2)c1	3.5µM*	-16%	27	-13%	i	5.2µM*	1%	10µM*	3%
CCc1ccc(CCC(=O)Nc2ncc(Cc3ccccc3Cl)s2)o1	2µM*	-34%	-1	-10%	i	u	-19%	-28%	-6%
C=CCn1c(NCCc2ccccc2)nc2c1c(=O)n(C)c(=O)n2C	-24%	-42%	-21	u	i	x	x	x	x
Oc1c(C(c2ccccn2)N2CCCCC2)cc(Cl)c2cccnc12 (centres undefined)	7.9µM*	-41%	79	u	i	u	u	u	0%
Brc1cccc(-c2nc3ccc(Br)cn3c2Cc2ccsc2)c1	11µM*	-7%	79	9%	u	23µM*	u	u	-5%
CCOC(=O)c1ccc(NC(=O)C2COc3ccccc3O2)cc1 (centres undefined)	15%	-18%	-9	4%	i	x	x	x	x
CN(CC(=O)Nc1cccc(S(=O)(=O)N2CCCC2)c1)CC(=O)Nc1ccc(Cl)c(C(F)(F)F)c1	16µM*	-14%	-66*	u	u	16µM*	u	29µM*	60%
COc1cc(/C=C/c2ccc(O)cc2)cc(OC)c1	-10%	-37%	-22	9%	i	x	x	x	x
Cc1nc(Nc2nc(CSc3nc4ccccc4[nH]3)cc(=O)[nH]2)nc2ccccc12	18µM*	-16%	-87*	-4%	u	5.2µM*	4.1µM*	6.5µM*	38%
c1ccc(Nc2nc(-c3ccncc3)nc3ccccc23)cc1	8%	-2%	5	-25%	i	-26%	-28%	-20%	2%
Cc1ccc(S(=O)(=O)N2CCN(c3nc(-c4ccc(CN5CCNCC5)s4)nc4ccccc34)CC2)cc1	u	-98%	x	x	x	x	x	x	x
COc1ccccc1NS(=O)(=O)c1cccc(NC(=O)Nc2ccccc2)c1	10µM*	-25%	-79*	-29%	i	u	u	u	57%
Cc1ccc(O)c(NC(=O)c2cccc(S(=O)(=O)N3CCCCC3)c2)c1	33%	-6%	-9	5%	i	x	x	x	x
SMILES	TGFb SMAD3 inh	HepG2 tox-1	IL1B secr inh	ATXN2 expr inh	ATXN viability	TGFb CAGA inh	HepG2 tox-2	TGFb CCL64 inh	COP TGFb inh
Cc1c(Cl)cccc1NC(=O)Cn1cnc2nc3c(cc2c1=O)CCCC3	11%	2%	x	3%	i	x	x	x	x
CN(c1cccc(NC(=O)CN(c2cccc(Cl)c2)S(=O)(=O)c2ccccc2)c1)S(C)(=O)=O	u	-40%	-9	4%	i	-6%	-28%	u	4%
COc1ccc(NC(=O)CC2NCCNC2=O)c(OC)c1 (centres undefined)	-7%	-13%	x	-5%	i	x	x	x	x
COc1cc(Nc2nc3ccccc3nc2NS(=O)(=O)c2ccc(NC(=O)c3ccc(C)c(OC)c3)cc2)cc(OC)c1	x	x	x	6%	x	x	x	x	x
COc1cc2nc(N3CCCC(O)C3)c(CNCc3ccccc3F)cc2c(OC)c1OC (centres undefined)	x	x	x	x	i	x	x	x	x
O=C(Nc1ccc([N+](=O)[O-])cc1)Nc1ccon1	10µM*	-27%	0	-12%	i	u	-21%	u	-17%
CC(=O)Oc1ccc(-c2ccc(C(=O)Nc3cccc(S(=O)(=O)N4CCOCC4)c3)cc2)cc1	11µM*	-14%	-119*	-35%	i	21µM*	u	u	17%
